Screening data as filed in PubChem.
BAZ2B block: inhibitors of human BAZ2B bromodomain | Q9UIF8 | AlphaScreen BAZ2B-H3K14Ac peptide displacement | hit rate 4.4% among 360,000 | Potency, µM (doses to about 114 µM), hits mostly inhibitors; note: nearly all actives have a fitted effect of over 60% in size
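Inhibition is scored as reduced AlphaScreen emission. The BAZ2B/b-H3(5-23)K14Ac complex (50 nM each) in PBS pH 7.4, 0.01% Tween-20 meets compound (up to 110 uM) for 30 min at RT before bead addition.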
HP1b chromo inh: inhibitors of HP1-beta chromodomain binding to methylated histone tails. AlphaScreen HP1-beta / biotin-H3K9me3 peptide binding. AID 540317. hit rate 0.56% among 390,000. Potency, µM (series often up to 114 µM), usual class: inhibitors. P83916; note: nearly all actives have a fitted effect of over 70% in size
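HP1-beta protein (50 nM final) preincubated 30 min at room temperature with biotinylated H3(1-18)K9me3 peptide (50 nM) in PBS pH 7.4, 0.01% Tween-20, then compound added for 30 min. AlphaScreen streptavidin donor/nickel chelate acceptor beads (10 ug/mL final), 30 min dark, luminescence read.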
PLK1 PBD inh: PLK1 (human) polo-box domain binding inhibition. P53350. AID 720504. hit rate 2.8% among 360,000. Plk1 PBD binding of FITC phosphopeptide, fluorescence polarization. Potency, µM, usual class: inhibitors; note: series mostly up to about 57 µM; nearly all actives have a fitted effect of over 65% in size
G9a block: blocks human histone lysine methyltransferase G9a; G9a H3K9 monomethylation, AlphaScreen, 2 h; Potency, µM (highest dose often 102 µM), most hits filed as inhibitors; hit rate 8.8% among 350,000; note: nearly all actives have a fitted effect of over 75% in size
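Compounds were preincubated with 20 nM G9a for 15 min, after which biotinylated H3K9 peptide (500 nM) and SAM (20 uM) started a 2 h room-temperature reaction. Monomethylated product was quantified by antibody-based AlphaScreen chemiluminescence.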
JMJD2A Tudor inh: JMJD2A Tudor domain (human) inhibition; O75164; hit rate 4.4% among 390,000; AID 504339; Potency, µM (top dose mostly 114 µM), usual class: inhibitors; AlphaScreen JMJD2A-Tudor / H3K4me3 peptide binding; note: nearly all actives have a fitted effect of over 50% in size
12-LOX inh: ALOX12 (human) lipoxygenase inhibition | P18054 | purified 12hLO, xylenol orange hydroperoxide absorbance | Potency, µM (top dose mostly 108 µM), usual class: inhibitors | hit rate 1.1% among 580,000 | AID 1671190
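Purified human 12hLO at 150 nM in 25 mM Hepes, 0.01% Triton X-100, pH 7.0, preincubated 15 min at room temperature with compound. Reaction started with 40 uM arachidonic acid, 30 min at room temperature. Hydroperoxide measured by Fe-xylenol orange, 573/405 nm absorbance ratio.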
Hits are given with their value; [ ] = dose if it differs, or a comment. Rows were chosen to be rich in hits. Some 9% of all compounds tested hit in one or more screens of this group. Calls come from the whole dose curve; as a rule, active = well fitted curve in the direction sought with a large enough effect; inconclusive = small, poorly fitted or top-dose-only effect, or another doubt; inactive = no such curve, though single readings can be large; an effect the other way counts as inactive or inconclusive.

Results for O=C(Cn1ncc2ccccc21)N1CCc2ccccc21 ?
BAZ2B block: inactive; HP1b chromo inh: inactive; PLK1 PBD inh: inconclusive; G9a block: inactive; JMJD2A Tudor inh: inactive; 12-LOX inh: inactive

How did C=CCc1ccc(OCCOCCNCCOC)c(OC)c1 do in these assays?
BAZ2B block: inactive; HP1b chromo inh: inactive; PLK1 PBD inh: inactive; G9a block: inactive; JMJD2A Tudor inh: inactive; 12-LOX inh: inactive

How did CCOc1cc(/C=N/Nc2nc(-c3cccc(S(=O)(=O)N4CCCC4)c3)cs2)ccc1O do in these assays?
BAZ2B block: inconclusive; HP1b chromo inh: inactive; PLK1 PBD inh: inactive; G9a block: 35µM; JMJD2A Tudor inh: inconclusive; 12-LOX inh: inactive

How did CCCC1(c2ccccc2)NC(=O)N(C/C=C/Cl)C1=O (stereo unspecified) do in these assays?
BAZ2B block: inactive; HP1b chromo inh: inactive; PLK1 PBD inh: 26.7µM; G9a block: inactive; JMJD2A Tudor inh: inconclusive; 12-LOX inh: inconclusive

What do the screens show for `CCC(=O)Oc1ccc(-c2cnc3ccccc3n2)cc1`?
BAZ2B block: inactive; HP1b chromo inh: inactive; PLK1 PBD inh: inactive; G9a block: inactive; JMJD2A Tudor inh: inactive; 12-LOX inh: inactive

How did COc1nccnc1NS(=O)(=O)c1ccc(NC(=S)NC(=O)c2ccccc2F)cc1 do in these assays?
BAZ2B block: inconclusive; HP1b chromo inh: inconclusive; PLK1 PBD inh: inconclusive; G9a block: inconclusive; JMJD2A Tudor inh: inconclusive; 12-LOX inh: 45µM

Results for O=C1c2c([N+](=O)[O-])cc([N+](=O)[O-])cc2S(=O)N1Cc1ccccc1 (stereo unspecified) ?
BAZ2B block: 45µM; HP1b chromo inh: inconclusive; PLK1 PBD inh: 38µM; G9a block: 0.89µM; JMJD2A Tudor inh: 89µM; 12-LOX inh: inconclusive

What do the screens show for `Cn1cc(C(=O)OCC(=O)Nc2ccc(N3CCOCC3)cc2)c2ccccc21`?
12-LOX inh: inactive

What do the screens show for `COc1ccc(-c2n[nH]c(=S)n2/N=C/c2cccn2C)cc1`?
BAZ2B block: inactive; HP1b chromo inh: inconclusive; PLK1 PBD inh: inactive; G9a block: 1.1µM; JMJD2A Tudor inh: 6.3µM; 12-LOX inh: inconclusive

How did C(=C\c1ccccc1)/CN1CCN(C(c2nnnn2-c2ccc3c(c2)OCCO3)C2CC2)CC1 (stereo unspecified) do in these assays?
PLK1 PBD inh: inactive; 12-LOX inh: inactive

Results for C[C@@H](NC(=O)c1cccn1C)c1onc(-c2ccc(F)cc2)c1C(=O)O ?
12-LOX inh: inactive

How did CC(C)c1ccc(NC(=O)C(c2ccccc2)N(Cc2ccco2)C(=O)CC2NC(=O)NC2=O)cc1 (stereo unspecified) do in these assays?
BAZ2B block: inconclusive; HP1b chromo inh: inactive; PLK1 PBD inh: inactive; G9a block: 14µM; JMJD2A Tudor inh: inactive; 12-LOX inh: inactive

How did CN(C)CCNc1cccc2sc3ccc(O)cc3c(=O)c12 do in these assays?
PLK1 PBD inh: inactive; 12-LOX inh: inactive

Results for Oc1ccc(/C=N/Nc2ccc3ccccc3c2)c(O)c1 ?
BAZ2B block: inconclusive; HP1b chromo inh: inconclusive; PLK1 PBD inh: inconclusive; G9a block: 6.3µM; JMJD2A Tudor inh: inconclusive; 12-LOX inh: inactive

What do the screens show for `O=C(Nc1cccc2nsnc12)c1cccs1`?
BAZ2B block: inactive; HP1b chromo inh: inactive; PLK1 PBD inh: inactive; G9a block: inactive; JMJD2A Tudor inh: inactive; 12-LOX inh: inactive

Results for Cc1[nH][nH]c(=O)c1C(c1ccc(-c2cccc(C(=O)O)c2)o1)c1c(C)[nH][nH]c1=O ?
BAZ2B block: 79.4µM; HP1b chromo inh: inconclusive; PLK1 PBD inh: inconclusive; G9a block: 17.8µM; JMJD2A Tudor inh: 56.2µM; 12-LOX inh: inactive

Results for CC(C)C(O)(C#CCN1CCCC1)c1ccccc1 (stereo unspecified) ?
BAZ2B block: inconclusive; HP1b chromo inh: inactive; PLK1 PBD inh: inactive; G9a block: 25µM; JMJD2A Tudor inh: inactive; 12-LOX inh: inconclusive

What do the screens show for `Cc1ccc(S(=O)(=O)NCCC(=O)Nc2ccc(C)cc2C(=O)c2ccccc2)cc1`?
BAZ2B block: inactive; HP1b chromo inh: inactive; PLK1 PBD inh: 26.7µM; G9a block: inactive; JMJD2A Tudor inh: 50.1µM; 12-LOX inh: inactive

Results for Cc1ccc(C2=NO[C@@](CC(=O)O)(C(=O)Nc3c(C)cccc3C)C2)cc1 ?
12-LOX inh: inactive

What do the screens show for `CC1(C)Cc2nc(-c3ccccc3)nc(SCC(=O)N3CCCC3)c2CO1`?
BAZ2B block: inactive; HP1b chromo inh: inactive; PLK1 PBD inh: inactive; G9a block: inactive; JMJD2A Tudor inh: inactive; 12-LOX inh: inactive

Results for Cc1[nH]c2ccccc2c1SCc1n[nH]c(=S)n1C ?
BAZ2B block: inactive; HP1b chromo inh: inactive; PLK1 PBD inh: inactive; G9a block: 4µM; JMJD2A Tudor inh: 10µM; 12-LOX inh: inconclusive

Results for CCCSc1nnc(CSc2nc3ccccc3s2)n1-c1ccccc1 ?
BAZ2B block: inactive; HP1b chromo inh: inactive; PLK1 PBD inh: inactive; G9a block: inactive[0.501 µM]; JMJD2A Tudor inh: inactive; 12-LOX inh: inactive

What do the screens show for `CCCc1cc(=O)n2[nH]c(NCc3c(Cl)cccc3Cl)nc2n1`?
BAZ2B block: inactive; HP1b chromo inh: inactive; PLK1 PBD inh: inactive; G9a block: inactive[12.7 µM]; JMJD2A Tudor inh: inactive; 12-LOX inh: inactive

What do the screens show for `Cc1ccc2nc(NC(=O)CSCC(=O)OCC(=O)c3ccc(Br)cc3)sc2c1`?
BAZ2B block: inactive; HP1b chromo inh: inactive; PLK1 PBD inh: inactive; G9a block: 45µM; JMJD2A Tudor inh: inconclusive; 12-LOX inh: inactive

Results for COc1ccc(-n2c(C)cc(/C=C/c3nc(O)c([N+](=O)[O-])c(=O)[nH]3)c2C)cc1 ?
BAZ2B block: 50µM; HP1b chromo inh: inconclusive; PLK1 PBD inh: inactive; G9a block: 28µM; JMJD2A Tudor inh: inactive[11.4 µM]; 12-LOX inh: inconclusive

Results for O=C1CC(c2ccc(Cl)c([N+](=O)[O-])c2)c2ccc3ccccc3c2N1 (stereo unspecified) ?
BAZ2B block: inactive; HP1b chromo inh: inactive; PLK1 PBD inh: inactive; G9a block: inactive; JMJD2A Tudor inh: inconclusive; 12-LOX inh: inactive

What do the screens show for `CCc1nc(SCC(=O)c2cccc([N+](=O)[O-])c2)n[nH]1`?
BAZ2B block: inactive; HP1b chromo inh: inconclusive; PLK1 PBD inh: inactive; G9a block: inconclusive; JMJD2A Tudor inh: 40µM; 12-LOX inh: inactive

How did O=C(c1cc2cc(Cl)ccc2[nH]1)N1CCc2ccccc2C1 do in these assays?
BAZ2B block: inactive; HP1b chromo inh: inactive; PLK1 PBD inh: inactive; G9a block: 50µM; JMJD2A Tudor inh: inactive; 12-LOX inh: inactive
